In the library only some 2.7% were active in any assay of this set; here they are far more common.
Pf gametocyte: late stage P. falciparum gametocyte viability inhibitors, primary screen, ATP luminescence, HTS; P. falciparum stage V gametocytes, 24 h; inhibition, % at 10.9 µM; 150,000 tested, 0.065% active; AID 743093, 2013;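 active means inhibition above the mean plus 3 SD of compounds within the control limits, set per campaign, cut at about 38% in these data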;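 further: 0% = DMSO wells and 100% = medium only without gametocytes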
Bim-Mcl-1: inhibitors of Bim peptide binding to Mcl-1, primary screen, biochemical, bead-based flow cytometry, multiplex; Induced myeloid leukemia cell differentiation protein Mcl-1 (Homo sapiens), Q07820; Bim peptide-Mcl-1 binding; inhibition, % at 10 µM; 190,000 tested, 0.1% active; in the data active means inhibition above about 40%;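 further: 0% = no compound tracer wells and 100% = peptide blocker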
Target sequence (Q07820 whole entry, looked up): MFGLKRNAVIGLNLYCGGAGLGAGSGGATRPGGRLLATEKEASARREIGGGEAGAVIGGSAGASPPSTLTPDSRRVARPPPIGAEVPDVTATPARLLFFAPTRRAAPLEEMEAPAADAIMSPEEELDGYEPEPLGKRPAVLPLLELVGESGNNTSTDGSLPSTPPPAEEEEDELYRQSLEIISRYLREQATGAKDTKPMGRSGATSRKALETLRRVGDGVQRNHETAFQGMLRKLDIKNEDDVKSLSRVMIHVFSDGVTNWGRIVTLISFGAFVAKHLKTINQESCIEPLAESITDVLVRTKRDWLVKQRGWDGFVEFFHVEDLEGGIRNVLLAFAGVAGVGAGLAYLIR
14-3-3 Bad inh: inhibitors of 14-3-3 zeta/Bad binding, primary screen, biochemical, TR-FRET, bovine 14-3-3 zeta. 14-3-3 protein zeta/delta (Bos taurus), P63103. TR-FRET 14-3-3zeta/Dy647-pBad peptide displacement, 1 h. inhibition, % at 21.7 µM. 220,000 tested, 0.71% active. AID 781, 2007;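 active means inhibition above about 70%, limit read from the data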;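 further: 0% = full 14-3-3 plus peptide FRET controls and 100% = background without 14-3-3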
Target sequence (P63103 whole entry, looked up): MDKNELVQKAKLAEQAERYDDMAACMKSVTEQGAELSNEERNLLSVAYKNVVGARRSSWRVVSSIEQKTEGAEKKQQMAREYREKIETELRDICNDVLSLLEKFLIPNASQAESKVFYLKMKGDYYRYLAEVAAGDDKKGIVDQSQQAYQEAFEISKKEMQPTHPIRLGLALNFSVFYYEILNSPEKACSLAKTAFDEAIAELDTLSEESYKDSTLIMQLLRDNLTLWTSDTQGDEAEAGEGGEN
Mcl1 Bid PPI: Mcl-1/Bid binding inhibitors, primary screen, biochemical, TR-FRET, 1536-well | inhibition, % at 21.7 µM | 220,000 tested, 0.97% active | TR-FRET Mcl-1/Bid-Dy647 peptide binding | AID 1021, 2008 | Induced myeloid leukemia cell differentiation protein Mcl-1 (Homo sapiens), Q07820;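 active means compounds that cut the binding signal by more than half at the single screening dose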;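 further: His-tagged Mcl-1 with europium anti-His antibody binding Bid BH3 peptide; 0% = Mcl-1 plus peptide wells and 100% = peptide-only wells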
Mcl1-Noxa inh: Mcl-1/Noxa binding inhibitors, primary screen, biochemical, TR-FRET, 1536-well | 220,000 tested, 1.5% active | Induced myeloid leukemia cell differentiation protein Mcl-1 (Homo sapiens), Q07820 | TR-FRET Mcl-1/Noxa peptide binding, 2 h | inhibition, % at 21.7 µM | AID 1022, 2008;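 active means compounds that cut the protein-peptide binding signal by more than 50% relative to plate controls in a single-dose test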;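 further: His-tagged Mcl-1 with rhodamine Noxa BH3 peptide and terbium anti-His antibody; 0% = Mcl-1 plus Noxa peptide wells and 100% = peptide-only wells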
eIF4E 4G PPI: eIF4E–eIF4G protein interaction inhibitors, primary screen, biochemical, uHTS, TR-FRET, eIF4GI fragment; 220,000 tested, 0.37% active; inhibition, % at 21.7 µM; Eukaryotic translation initiation factor 4E (Mus musculus) + Eukaryotic translation …; TR-FRET eIF4E-eIF4GI(517-606) binding, 2 h; AID 782, 2007;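 active means inhibition above about 30%, limit read from the data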;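 further: 0% = full FRET control wells and 100% = background wells lacking eIF4GI fragment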
Active calls of the source: *; [ ] = dose if it differs, or a comment.

Results for N#Cc1ccc(Cl)cc1NC(=O)CSc1nc2nc(-c3cccs3)cc(C(F)(F)F)c2c(=O)[nH]1 ?
14-3-3 Bad inh: 39; Mcl1 Bid PPI: 12; Mcl1-Noxa inh: 46; eIF4E 4G PPI: 31*

How did CCSc1nc2c(c(=O)[nH]c(=O)n2C)n1C/C=C(/C)Cl do in these assays?
Pf gametocyte: -18; Bim-Mcl-1: 2; 14-3-3 Bad inh: 15; Mcl1 Bid PPI: -38; Mcl1-Noxa inh: 8; eIF4E 4G PPI: 7

What do the screens show for `O=C1ON=C(c2cccc([N+](=O)[O-])c2)/C1=C/c1ccc(O)cc1`?
Pf gametocyte: 7; Bim-Mcl-1: 0; 14-3-3 Bad inh: 6; Mcl1 Bid PPI: -50; Mcl1-Noxa inh: 66*; eIF4E 4G PPI: 10

How did COc1ccc(-c2cc3ccccc3oc2=O)cc1NC(=O)c1ccc([N+](=O)[O-])o1 do in these assays?
Pf gametocyte: -5; Bim-Mcl-1: 3; 14-3-3 Bad inh: 80*[fluorescence artefact?]; Mcl1 Bid PPI: 65*; Mcl1-Noxa inh: 27; eIF4E 4G PPI: 13

How did NC(=O)CC(NC(=O)c1ccc(Br)cc1)c1ccc(NCCc2ccc(F)cc2)c([N+](=O)[O-])c1 (configuration not stated) do in these assays?
Pf gametocyte: 13; 14-3-3 Bad inh: 13; Mcl1 Bid PPI: 18; Mcl1-Noxa inh: 12; eIF4E 4G PPI: -2

How did C=C(C)C(=O)Nc1cccc(C2=NOC3(C2)C[C@@H](C(N)=O)N(C(=O)/C=C/C=C/C)C3)c1 (some centres not stated) do in these assays?
Pf gametocyte: 17; 14-3-3 Bad inh: 38; Mcl1 Bid PPI: -55; Mcl1-Noxa inh: 97*; eIF4E 4G PPI: 7

How did O=C(CCl)Nc1cc2[nH]c(=O)[nH]c2cc1Br do in these assays?
Pf gametocyte: 2; Bim-Mcl-1: 3; 14-3-3 Bad inh: -4; Mcl1 Bid PPI: -17; Mcl1-Noxa inh: 51*; eIF4E 4G PPI: 2

How did CC1OC(Oc2c(-c3cc(O)c(O)c(O)c3)oc3cc(O)cc(O)c3c2=O)C(O)C(O)C1O (configuration not stated) do in these assays?
14-3-3 Bad inh: -10; Mcl1 Bid PPI: -37; Mcl1-Noxa inh: 44; eIF4E 4G PPI: -2

What do the screens show for `Cc1cccc(NCC(=O)N/N=C/c2ccc(Br)cc2)c1`?
Pf gametocyte: 19; Bim-Mcl-1: 1; 14-3-3 Bad inh: -7; Mcl1 Bid PPI: -8; Mcl1-Noxa inh: -24; eIF4E 4G PPI: 1

Results for CC1=C2C(CCS2(=O)=O)CC2(C1)C(=O)OC(C)(C)OC2=O (configuration not stated) ?
Bim-Mcl-1: 66*; 14-3-3 Bad inh: -6; Mcl1 Bid PPI: -11; Mcl1-Noxa inh: 24; eIF4E 4G PPI: 8

What do the screens show for `S=C(NCC1CCCO1)N1CCN(Cc2ccccc2)CC1` (configuration not stated)?
Pf gametocyte: -20; Bim-Mcl-1: 1; 14-3-3 Bad inh: 70*; Mcl1 Bid PPI: -3; Mcl1-Noxa inh: 22; eIF4E 4G PPI: 4

What do the screens show for `CCn1c(C)nc2cc(C(=O)N/N=C/c3cccc(OC)c3O)ccc21`?
Pf gametocyte: -44; Bim-Mcl-1: 2; 14-3-3 Bad inh: -15; Mcl1 Bid PPI: -38; Mcl1-Noxa inh: 65*; eIF4E 4G PPI: -7

What do the screens show for `COc1ccc(C2=CSC3=NCCN23)cc1Cl`?
Pf gametocyte: -23

How did O=[N+]([O-])c1cc(C(F)(F)F)cc([N+](=O)[O-])c1NCCNC(=S)Nc1ccc(Cl)c(Cl)c1 do in these assays?
Pf gametocyte: 7; 14-3-3 Bad inh: -2; Mcl1 Bid PPI: -26; Mcl1-Noxa inh: 11; eIF4E 4G PPI: 6

Results for COC(=O)CCCC1=CC2=CC(=O)C(C)(OC(=O)c3cccs3)C(=O)C2=CN1CCN1CCOCC1 (configuration not stated) ?
14-3-3 Bad inh: -4; Mcl1 Bid PPI: -71; Mcl1-Noxa inh: -5; eIF4E 4G PPI: 3

How did COc1ccc(N=c2oc3c(OC)cccc3cc2C(=O)NCc2ccco2)c(OC)c1 do in these assays?
Bim-Mcl-1: 1; 14-3-3 Bad inh: 17; Mcl1 Bid PPI: 65*; Mcl1-Noxa inh: 27; eIF4E 4G PPI: -28

What do the screens show for `CCOC(=O)c1c(C)nc2c(c(SC)nn2-c2ccccc2)c1N`?
Bim-Mcl-1: -1; 14-3-3 Bad inh: 4; Mcl1 Bid PPI: -3; Mcl1-Noxa inh: -3; eIF4E 4G PPI: -7

How did COc1cc(S(=O)(=O)Nc2cccc(C)c2)ccc1NC(=O)c1ccncc1 do in these assays?
Bim-Mcl-1: -4; 14-3-3 Bad inh: -1; Mcl1 Bid PPI: 95*; Mcl1-Noxa inh: 12; eIF4E 4G PPI: -4

Results for C=C(C)C(=O)N1CC2(CC(c3cccc(NC(=O)CCCCC)c3)=NO2)C[C@H]1C(N)=O (some centres not stated) ?
14-3-3 Bad inh: 54; Mcl1 Bid PPI: -45; Mcl1-Noxa inh: -25; eIF4E 4G PPI: -3

Results for CCCN=C1N/C(=C\c2ccco2)C(=O)N1c1ccccc1 ?
Bim-Mcl-1: -1; 14-3-3 Bad inh: -11; Mcl1 Bid PPI: -44; Mcl1-Noxa inh: 2; eIF4E 4G PPI: -5

What do the screens show for `CN(C)c1nc(Nn2cnnc2)nc(N(C)C)n1`?
Pf gametocyte: -3; 14-3-3 Bad inh: 1; Mcl1 Bid PPI: -15; Mcl1-Noxa inh: 3; eIF4E 4G PPI: 5

How did C=C(C)C(=O)Nc1cccc(C2=NOC3(C2)C[C@H](C(N)=O)N(C(=O)CC#N)C3)c1 (some centres not stated) do in these assays?
14-3-3 Bad inh: 13; Mcl1 Bid PPI: -45; Mcl1-Noxa inh: 16; eIF4E 4G PPI: -1

Results for CCOC(=O)N1CCN(c2nc(C)c3c(n2)CCCC3=O)CC1 ?
Pf gametocyte: -29; Bim-Mcl-1: 0; 14-3-3 Bad inh: -9; Mcl1 Bid PPI: 71*; Mcl1-Noxa inh: 27; eIF4E 4G PPI: -3

How did CC(C)Cn1c(N)c(C(=O)NCCN2CCOCC2)c2nc3ccccc3nc21 do in these assays?
Pf gametocyte: -9; Bim-Mcl-1: -3; 14-3-3 Bad inh: -10; Mcl1 Bid PPI: -15; Mcl1-Noxa inh: 14; eIF4E 4G PPI: -2

Results for CN(C)c1ccc(/C=C2\SC(=O)N(CCc3nnc(N)s3)C2=O)cc1 ?
Pf gametocyte: -9; 14-3-3 Bad inh: 24; Mcl1 Bid PPI: -109; Mcl1-Noxa inh: 67*; eIF4E 4G PPI: 8

High-throughput results (PubChem)
